Laboratory results reported in publication PMC7819943, “Rice protein-binding microarrays: a tool to detect cis-acting elements near promoter regions in rice”.
Whole data set: some 39,000 sequences, median “fluorescence intensity (a.u.)” near 4,300, cut for the highest 2% near 39,000. The sample as a whole holds a higher share of the highest values than the screen did.

biological target: T1, OsSMF1 (Oryza sativa, UniProt Q6ZLB0 1-436); test: protein-binding microarray (RPBM); PBS, 2% BSA, 51.3 ng/ul salmon testes DNA, 50 uM zinc acetate, 200 nM TF, 25 C, 1 h; high values mean tight binding; conditions: protein: recombinant; tags: N-terminal polyhistidine and DsRed monomer fusion (pET32a); chain copies: 2; label: CyDye5-dUTP incorporated in the synthesized complementary strand; 3' TTTTT single-stranded linker to array surface; dsDNA, one strand shown
T1 sequence: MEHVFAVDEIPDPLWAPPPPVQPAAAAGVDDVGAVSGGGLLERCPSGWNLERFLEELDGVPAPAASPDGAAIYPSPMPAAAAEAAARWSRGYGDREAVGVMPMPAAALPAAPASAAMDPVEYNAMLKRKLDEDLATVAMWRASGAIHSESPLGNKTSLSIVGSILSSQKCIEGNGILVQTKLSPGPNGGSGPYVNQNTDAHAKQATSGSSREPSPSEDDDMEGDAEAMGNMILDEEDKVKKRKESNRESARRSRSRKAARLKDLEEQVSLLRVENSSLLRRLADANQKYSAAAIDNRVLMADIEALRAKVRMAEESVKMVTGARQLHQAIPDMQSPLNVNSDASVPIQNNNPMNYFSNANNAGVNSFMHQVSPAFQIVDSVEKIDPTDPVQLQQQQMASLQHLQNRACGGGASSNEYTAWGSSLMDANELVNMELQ
How it was run: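 Binding signal is reported as fluorescence intensity per feature (arbitrary units) from an Axon 4000B scanner. Incubation used 200 nM of each Ni–NTA-purified, N-terminally polyhistidine- and DsRed-fused transcription factor from E. coli BL21-CodonPlus on a double-stranded custom Agilent array for 1 h at 25 °C, with 50 µM zinc acetate in the buffer, followed by washing.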

Point of comparison: “GTTATATCTCACGTGTCAAAATTCCTATGATTTTCAGTAACGGAGTCACCTAGTGCAG”, binding signal 4700 fluorescence intensity (a.u.). Against it:
- TCAGCTCAGCAAATTAGGATGTTTCATTAGTTAGAACAAACGGAGTCACCTAGTGCAG — higher, 51600 fluorescence intensity (a.u.)
- TTTCGCAATTATATTGATGCAGAAATCAGCAGCTCACAATCGGAGTCACCTAGTGCAG — higher, 20700 fluorescence intensity (a.u.)
- TAACACAACTATTTACTCAGCTCACGTGTTTCATTAACAACGGAGTCACCTAGTGCAG — lower, 3340 fluorescence intensity (a.u.)
- AGCGACGAGTAAACAAAGCGCGGCGTAGCATGTGATGTGGCGGAGTCACCTAGTGCAG — lower, 4440 fluorescence intensity (a.u.)
- GCGTCACGTTCCTGTCGGCGGCGGCCAACGTGGCCCGCGTCGGAGTCACCTAGTGCAG — higher, 15200 fluorescence intensity (a.u.)
- CTGCTGCCGTCGCAGAAGGTGCTGACATGGCCAGGGGTGGCGGAGTCACCTAGTGCAG — higher, 45300 fluorescence intensity (a.u.)
- CCGTCGTGCTGGGTGTGGCGCCGGAGAAGAAGGCGCAGCACGGAGTCACCTAGTGCAG — higher, 41700 fluorescence intensity (a.u.)
- CGCTGCTGCCGTCACAGAAGGTGCTGACATGGCCTGGGGTCGGAGTCACCTAGTGCAG — higher, 7520 fluorescence intensity (a.u.)
- GCGCGCCGTCGTGGCGCTGGCGGCCACCACGGTGGTCACCCGGAGTCACCTAGTGCAG — lower, 4120 fluorescence intensity (a.u.)
- GCGCCGTCGTCGTCGCTGCCGTGGCGCCGCCGCGGCCACCCGGAGTCACCTAGTGCAG — higher, 6800 fluorescence intensity (a.u.)
- CGCCGCTGCCGCCAAACCGTCGGTGGAGAAGGCCTACCGGCGGAGTCACCTAGTGCAG — higher, 59200 fluorescence intensity (a.u.)
- GCCGCCGCCGCCGCCGCCGCTGACGAGGAGCAGAAGGTGGCGGAGTCACCTAGTGCAG — lower, 4310 fluorescence intensity (a.u.)
- GCCGGCGACGCTGCCGCCGTCACCACTACCGCTGCCGCGGCGGAGTCACCTAGTGCAG — lower, 4140 fluorescence intensity (a.u.)
- CGCCGAGCTGCCACGCTCGCGTCGCGTCCAGATGCGCGCGCGGAGTCACCTAGTGCAG — lower, 3680 fluorescence intensity (a.u.)
- CCGAGCCACGTCGCGCCGCCGCCGCTGCTGTGCCGCCGCGCGGAGTCACCTAGTGCAG — higher, 5650 fluorescence intensity (a.u.)
- GAGTGGAGAAGGCGCGCCACCGTCGCTAGAGCCGATGCTGCGGAGTCACCTAGTGCAG — higher, 47700 fluorescence intensity (a.u.)
- GCGGGCGCACGGGTGGGTGGTGTTCTGGGGCGGAGGCAGCCGGAGTCACCTAGTGCAG — lower, 3310 fluorescence intensity (a.u.)
- GATGTTACGCGTGTAATGGTGTGTGCGTGTATATACTTTGCGGAGTCACCTAGTGCAG — higher, 7330 fluorescence intensity (a.u.)
- ACGTTTACTCCCAGTACACACAAGACACTACTAGCTTAGACGGAGTCACCTAGTGCAG — lower, 3420 fluorescence intensity (a.u.)
- TGGAGGAGGAGGAGGGGAGACCACCGGAGGTAGGCGAATCCGGAGTCACCTAGTGCAG — lower, 3140 fluorescence intensity (a.u.)
- TCAGATAGCCACCATGACATGTATCAGTACATGCAGTGATCGGAGTCACCTAGTGCAG — lower, 4480 fluorescence intensity (a.u.)
- CGAATAAGCCCTTAATGTGTACGTTATTTGGTTTATCCACCGGAGTCACCTAGTGCAG — lower, 3240 fluorescence intensity (a.u.)
- CGCCGGTGCTGATGCTGATCGATCTTACGTCGCGTCGCGACGGAGTCACCTAGTGCAG — lower, 3280 fluorescence intensity (a.u.)
- CTGCAGCAAACGACCAGCCATGTCACAGGTTGTGAAGGTCCGGAGTCACCTAGTGCAG — lower, 4600 fluorescence intensity (a.u.)
- AGAGCAAGGCGCCGGTGGTGCTCATCAAGCCGTCGGCGACCGGAGTCACCTAGTGCAG — higher, 63100 fluorescence intensity (a.u.)
- TTGGGCGAGGTAGAGGCGGCGCCGGTGTCATCACCGTCGTCGGAGTCACCTAGTGCAG — higher, 5140 fluorescence intensity (a.u.)
- GAAGGCGGCGCGGAAGTCGGCGCCGGCGACCGGCGGCGTGCGGAGTCACCTAGTGCAG — higher, 9120 fluorescence intensity (a.u.)
- ACGGTCACGGTCCGGCCGCTCTACACGTACGTAGTACGTGCGGAGTCACCTAGTGCAG — higher, 25100 fluorescence intensity (a.u.)
- GAGATTTGATGACTGGGATGCCACATGGACACCACGACAGCGGAGTCACCTAGTGCAG — higher, 13300 fluorescence intensity (a.u.)
- ATGGTGGTTGTGTCTTATATTTTGGAATGGAGGGACTTATCGGAGTCACCTAGTGCAG — higher, 21300 fluorescence intensity (a.u.)
- TGGGCCGTGATTGAGGCCTATATATACGTGGCCTGACAAACGGAGTCACCTAGTGCAG — lower, 4000 fluorescence intensity (a.u.)
- CAACACGCTCGATATCATCTAGTTAAACTAACCTAGTGTGCGGAGTCACCTAGTGCAG — higher, 42700 fluorescence intensity (a.u.)
- GGATCGAAACTTGTGTTAAACACGTCAACTTCATGCATCTCGGAGTCACCTAGTGCAG — lower, 3310 fluorescence intensity (a.u.)
- ATCAACGTATCTAAACCGGATGGAAACACGTATCTAAACACGGAGTCACCTAGTGCAG — higher, 6180 fluorescence intensity (a.u.)
- AGCTTCGGTTTTCTTACTCAGCACAACGGGGTGGTGGCGCCGGAGTCACCTAGTGCAG — higher, 5360 fluorescence intensity (a.u.)
- CCGTTGAATGTGCCAGACAAACTGAGTGTAATTTAATATTCGGAGTCACCTAGTGCAG — higher, 65100 fluorescence intensity (a.u.)
- GAAAATTTGAGCAAAATTTAGTTGAATTTGAACAAATATTCGGAGTCACCTAGTGCAG — higher, 6670 fluorescence intensity (a.u.)
- AATTACAGATTCCGTCAGAAAACTGTGAGACAGATTTATTCGGAGTCACCTAGTGCAG — lower, 3290 fluorescence intensity (a.u.)
- TCCCTTGTCGACACATGCGTGTCAGCTCCAGGTTTATAACCGGAGTCACCTAGTGCAG — higher, 6370 fluorescence intensity (a.u.)
- CTCATGTTGTTTGACGGTTTGACTCTCCTAGTTTATCATCCGGAGTCACCTAGTGCAG — lower, 3370 fluorescence intensity (a.u.)
- TTCACGCCCTGTAACATCGTGTGCATCCATCCCTCCACCGCGGAGTCACCTAGTGCAG — lower, 4190 fluorescence intensity (a.u.)
